According to the supplement of paper PMC6555819:

Key:
Assay in all cases: PBM binding z-score (relative to random genomic background probes); higher = stronger binding; sequences stand for … in GC…GCGATTGACAGCGTAGAATGAAGG
[1] = system: FXR:RXRa (NR concentration 270 nM, RXRa partner concentration 90 nM)
Method in brief: (§1)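 Each nuclear receptor dimer, without ligand, was incubated for 1 h on custom Agilent 4×180K protein-binding microarrays. Binding was detected with antibodies against each partner (one per run), and scanned fluorescence was regression-normalized. The binding z-scores are referenced to random human genomic background probes.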

[2] = system: LXRa:RXRa (NR concentration 270 nM, RXRa partner concentration 90 nM)
Method in brief: as §1

[3] = system: LXRa homodimer (NR concentration 270 nM)
Method in brief: as §1

[4] = system: LXRb:RXRa (NR concentration 270 nM, RXRa partner concentration 90 nM)
Method in brief: as §1

[5] = system: LXRb homodimer (NR concentration 270 nM)
Method in brief: as §1

[6] = system: PPARa:RXRa (NR concentration 270 nM, RXRa partner concentration 90 nM)
Method in brief: as §1

[7] = system: PPARg:RXRa (NR concentration 180 nM, RXRa partner concentration 90 nM)
Method in brief: as §1

[8] = system: PPARg:RXRa 270nM:90nM, anti-RXR (NR concentration 270 nM, RXRa partner concentration 90 nM)
Method in brief: as §1

[9] = system: PPARg:RXRa 30nM:10nM, anti-RXR (NR concentration 30 nM, RXRa partner concentration 10 nM)
Method in brief: as §1

[10] = system: PPARg:RXRa 90nM:30nM, anti-RXR (NR concentration 90 nM, RXRa partner concentration 30 nM)
Method in brief: as §1

[11] = system: PPARg:RXRa DBDmut IVT, anti-RXR (DBD mutation: RXRa K156A/R161A, NR concentration 270 nM, RXRa partner concentration 90 nM)
Method in brief: as §1

[12] = system: PPARg:RXRa IVT, anti-PPARg (NR concentration 270 nM, RXRa partner concentration 90 nM)
Method in brief: as §1

[13] = system: PPARg DBDmut:RXRa IVT, anti-PPARg (DBD mutation: PPARg1 K132A/R137A, NR concentration 270 nM, RXRa partner concentration 90 nM)
Method in brief: as §1

[14] = system: PPARg DBDmut IVT, anti-PPARg (DBD mutation: PPARg1 K132A/R137A, NR concentration 270 nM)
Method in brief: as §1

[15] = system: PPARg homodimer (NR concentration 180 nM)
Method in brief: as §1

[16] = system: PXR:RXRa (NR concentration 270 nM, RXRa partner concentration 90 nM)
Method in brief: as §1

[17] = system: PXR homodimer (NR concentration 270 nM)
Method in brief: as §1

[18] = system: RARa:RXR (NR concentration 270 nM, RXRa partner concentration 90 nM)
Method in brief: as §1

[19] = system: RARa homodimer (NR concentration 270 nM)
Method in brief: as §1

[20] = system: RARb:RXRa (NR concentration 270 nM, RXRa partner concentration 90 nM)
Method in brief: as §1

Sequence	PBM binding z-score [1]	PBM binding z-score [2]	PBM binding z-score [3]	PBM binding z-score [4]	PBM binding z-score [5]	PBM binding z-score [6]	PBM binding z-score [7]	PBM binding z-score [8]	PBM binding z-score [9]	PBM binding z-score [10]	PBM binding z-score [11]	PBM binding z-score [12]	PBM binding z-score [13]	PBM binding z-score [14]	PBM binding z-score [15]	PBM binding z-score [16]	PBM binding z-score [17]	PBM binding z-score [18]	PBM binding z-score [19]	PBM binding z-score [20]
ATATGTAGGTTACATCCGGGTGATTCAGGCTATG	0.452	4.47	0.517	1.64	0.268	3.54	5.24	4.39	1.74	3.56	6.76	7.32	2.76	2.26	1.49	0.723	0.414	0.999	0.428	1.05
CCTATTAGTTGACCATAAGGGCAATCGAAGCTCG	0.68	0.259	0.71	0.623	0.695	0.456	0.434	0.366	0.122	0.461	0.549	0.361	0.362	0.72	1.56	0.609	0.878	0.531	2.18	1.38
AGAATTAGGTTATTAAGATCAGGGAATTGCGGTC	0.488	0.607	0.495	0.404	0.244	1.87	1.99	2.31	1.74	1.58	6.63	5.44	1.55	1.27	1.3	0.5	0.468	0.229	1.73	0.932
TCTAGTTAGTCACGGAGGTCACACACGACGGGTA	3.07	3.04	2.41	3.3	0.442	3.76	2.22	3.13	3.48	3.22	1.76	2.1	1.18	0.869	2.2	4.09	1.01	4.71	1.62	3.26
CCTCGGAGTACAACAGGAGGTCAGAGCTGCCAGA	0.85	1.93	1.79	1.35	-0.438	1.92	0.371	0.479	-0.324	-0.0827	0.161	0.257	-0.9	-1.14	1.18	2.19	0.607	2.23	0.843	2.06
ACTTACGGGTGAACGAGGTTATAGCACGCGTATA	0.972	1.28	0.16	1.21	-0.375	2.36	1.73	1.35	0.333	0.745	2.06	2.61	0.498	1.4	0.965	1.75	0.287	2.01	0.821	1.19
CTCGAAAGGTCGTGCTCAGGTGAGTAAACCAAAC	5.29	3.87	0.151	3.25	0.181	4.92	2.7	4.18	0.732	2.6	0.815	1.96	0.213	0.0254	1.55	3.34	0.175	4.18	0.14	3.98
TCGAGTAGGTTAGTAGGGGCATTCAGCCAACATA	0.292	-0.0612	-0.0759	0.774	-0.216	1.29	1.01	1.82	0.971	1.35	2.98	3.4	0.408	0.00263	0.668	0.244	0.000181	0.287	0.25	0.637
AGAATGAGGTTATTAAGATCAGCGAATTGCGGTC	1.3	1.23	0.0436	1.11	-0.0862	2.49	1.47	1.85	0.288	1.29	3.16	2.5	0.614	0.292	0.609	1	0.607	1.22	0.18	1.27
GCGACTGGGGCATCAGCAGGTTACCATGACTTAA	-0.337	-0.256	-0.454	0.309	-1.08	0.903	0.918	0.462	-0.743	-0.0721	3.94	2.97	-0.844	-0.497	-0.0201	-0.489	-0.454	-0.00016	-0.803	0.805
CCAGACAGGTGAGAAGATAACTCAGCCTCGATTA	0.0426	0.15	-0.0638	-0.14	-0.471	-0.179	0.576	-0.087	-0.116	0.155	0.896	0.216	-0.0942	-0.455	0.364	0.081	0.476	0.117	0.792	0.241
AGAATGAGTTTATACGTAGATCAGGGAAGAAAGT	-0.0777	-0.0651	-0.37	-0.296	-0.286	-0.283	0.634	-0.311	0.114	-0.213	-0.616	0.0744	0.757	0.612	-0.608	0.81	1.21	-0.34	0.222	0.0922
CGTCCAACGTCAAAGGTCAGTGAAGAGATGACGG	2.97	3.2	0.576	2.94	0.0829	4.04	3.28	4.92	2.64	4.72	-0.294	1.63	-0.376	-0.0246	3.55	3.58	0.376	5.04	1.79	4.24
CGTTACGGGTCACGAGGTTATAGCACGACGAGCG	6.83	4.97	0.389	4.23	-0.0926	6.15	6.94	6.69	2.7	5.8	4.5	5.57	1.39	0.539	1.92	4.65	0.178	5.93	0.803	4.56
AATACAGGGTCATCGTAGCCCAGAGTACGCACAG	6.98	5.87	2.36	4.47	1	5.89	6.62	6.26	3.25	4.75	3.35	5.25	2.19	2.43	2.47	4.07	0.552	4.59	0.855	4.29
TCATATAGGTAAAGGTGTAAGTCGAACGATATGA	0.564	0.266	-0.224	0.356	-0.187	1.81	3.01	3.83	4.04	4.1	3.51	3.04	1.38	0.989	0.612	0.127	-0.297	0.259	0.411	0.413
CCTATTAGTTGACCATAAGGGCATCCGAAGCTCG	0.924	0.501	0.549	0.384	0.423	0.26	0.493	0.533	-0.0651	0.145	0.225	0.238	0.764	0.611	0.73	0.903	1	0.903	1.97	1.37
CCTATTAGGTGACCATAAGGGCAACCGAAGCTCG	0.883	0.519	-0.266	0.209	-0.299	1.81	1.73	1.56	0.344	0.657	5.2	4.27	0.935	-0.392	0.93	0.636	0.326	1.19	0.485	1.87
ACAGACAGGTGAGTGAAGGTAACTAAGCTGGACG	0.105	-0.0477	-0.437	-0.48	-0.463	0.107	0.457	-0.0366	-0.0843	-0.406	0.098	0.719	-0.328	-0.677	-0.864	-0.279	-0.0557	0.0664	0.112	0.425
ACTCTTAGTTGAGACGAGGGCAACCGATAGGTTG	0.56	-0.132	-0.317	0.037	-0.519	0.348	0.499	-0.0707	-0.348	-0.0252	-0.123	0.386	-0.0171	0.118	-0.417	1.34	-0.122	0.668	-0.22	0.939
CCTTACGGGTCACTCCCGGTTATAGCATCGGAGT	4.78	7.33	2	4.66	0.279	4.23	2.63	3.52	0.522	2.33	2.29	3.2	-0.351	0.418	2.11	3.32	0.36	3.34	1.06	3.65
TAGCCTAGGTCATGCGGGCCAGTAGAGTGTCGGC	4.11	3.32	-0.00774	1.64	-0.216	3.58	1.91	2.64	0.154	1.57	1.93	2.8	-0.889	-0.693	0.316	1.39	-0.448	2.37	-0.56	3.75
ACTAGCAGGCCAAGTTTGGGTCACGCAAACAAAG	1.01	0.518	-0.2	1.33	-0.873	2.27	0.556	1.04	-0.0172	0.546	1.23	1.63	-0.285	-0.284	0.631	1.61	-0.0621	2.51	-0.0801	2.33
TCATATAGGTATACAGGTGAAAGTCCGTAAGTTA	1.01	1.13	0.26	1.2	0.257	1.9	2.4	3.24	3.8	3.58	2.8	2.54	0.449	1.54	1.33	0.873	0.816	1.03	1.2	0.603
AGCACGAGGGCACGCTGAGTTGATAGCAGAGTAG	0.941	0.602	-0.669	0.23	-1.28	1.61	1.22	0.752	-0.187	0.162	2.09	2.17	0.0423	-0.669	0.0355	1.32	0.313	0.919	-0.335	2.59
TCATATAGCTAAATGCTAGGTGAAAGTCCGATCT	0.567	0.2	-0.0142	0.288	-0.55	0.6	0.313	1.67	2.82	2.07	1.45	0.452	0.679	0.932	0.101	0.31	-0.278	0.514	-0.0788	0.00512
ATCCCTAGGTAACAAGTTCAGTGAAAGAGAGGAC	0.484	0.833	0.361	0.843	0.823	0.724	0.555	0.236	0.0944	0.289	0.293	0.638	0.652	0.582	1.15	1.7	1.53	0.808	0.946	1.51
GCTCGGAGTACAAGGTCAGAGCTTTGTCCGTAGA	1.17	1.6	0.0814	1	-0.761	2.17	0.501	1.48	-0.171	0.497	0.542	0.648	-1.36	-1.01	1.73	1.67	-0.101	2.14	-0.729	3.07
